# Data taken from PubChem BioAssay (NCATS).
# Unmarked numbers belong to inactive results. Results filed as inconclusive are left out. A call without a number means that no potency is given here. Calls of active or inactive are those of the source. Unless noted, the call rests on the fitted dose curve; in most records, active means well fitted curve in the direction sought with a large enough effect; inconclusive means small, poorly fitted or top-dose-only effect, or another doubt; inactive means no such curve, though single readings can be large; an effect the other way counts as inactive or inconclusive.
# Experiments:
# [1] = qHTS to identify inhibitors of the type 1 interferon - major histocompatibility complex class I in skeletal muscle: primary screen against the NCATS LOPAC collection (AID 1347405);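 further: lytic HiBiT luminescence reporting HLA-B protein level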; further: potency means the concentration at half of the fitted maximal effect
# Summary of the method: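 IFN-beta-stimulated (4 ng/ml) HLA-B HiBiT knock-in myoblasts, compound-treated 24 hrs up to 46 uM final; signal via LgBiT complementation and furimazine luminescence.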
# [2] = qHTS to identify inhibitors of the type 1 interferon - major histocompatibility complex class I in skeletal muscle: primary screen against the NCATS Pharmaceutical Collection (AID 1347407);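 further: luminescence of HiBiT knocked into endogenous HLA-B as interferon-induced MHC class I level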
# Summary of the method: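 Immortalized human myoblasts (C25cl48) with HiBiT knocked into endogenous HLA-B*08:01 were stimulated with 4.0 ng/ml IFN-beta and treated with compounds ([…] top 46 uM) for 24 hrs at 37 C. HiBiT lytic luminescence read.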
# [3] = qHTS for inhibitors of adenylyl cyclases using a fission yeast platform: a pilot screen against the NCATS LOPAC library (AID 1347410)
# Summary of the method: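 S. pombe CHP2027 (AC9-GNAS-PDE4D2) carrying PKA-repressed fbp1-GFP, incubated 18 h at 30C in EMM with LOPAC compounds at up to 57 uM. GFP gain-of-signal read by laser scanning cytometry; DMSO negative control.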
# [4] = molecular target: Protein phosphatase 1D (Homo sapiens) (UniProt O15297); test: RapidFire Mass Spectrometry qHTS Assay for Modulators of WT P53-Induced Phosphatase 1 (WIP1) (AID 1347424);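 further: amount of dephosphorylated VEPPL-S-QETFS peptide product formed by WIP1; series mostly up to about 63 µM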
# Protein phosphatase 1D (Homo sapiens), sequence (O15297 whole entry, looked up): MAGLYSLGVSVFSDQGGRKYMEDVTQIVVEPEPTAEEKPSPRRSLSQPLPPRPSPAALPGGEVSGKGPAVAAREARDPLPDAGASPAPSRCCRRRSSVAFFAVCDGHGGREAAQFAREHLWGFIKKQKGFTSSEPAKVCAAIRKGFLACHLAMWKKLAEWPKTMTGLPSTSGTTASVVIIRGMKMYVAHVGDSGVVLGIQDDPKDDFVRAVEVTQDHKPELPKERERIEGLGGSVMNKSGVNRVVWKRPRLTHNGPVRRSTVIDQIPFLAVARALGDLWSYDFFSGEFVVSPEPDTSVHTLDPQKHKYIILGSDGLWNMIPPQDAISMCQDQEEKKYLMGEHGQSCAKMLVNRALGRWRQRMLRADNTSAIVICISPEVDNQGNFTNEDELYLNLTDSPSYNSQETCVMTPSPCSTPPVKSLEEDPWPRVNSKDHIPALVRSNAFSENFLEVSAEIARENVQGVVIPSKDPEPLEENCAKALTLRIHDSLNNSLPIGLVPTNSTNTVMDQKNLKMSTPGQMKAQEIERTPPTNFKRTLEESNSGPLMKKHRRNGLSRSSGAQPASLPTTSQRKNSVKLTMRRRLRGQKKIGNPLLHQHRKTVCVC
# Summary of the method: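 RapidFire mass spectrometry measured dephosphorylated peptide after 5 min room-temperature reaction of 2 uM VEPPL-pS-QETFS with 10 nM WIP1 (50 mM Tris-HCl pH 7.5, 30 mM MgCl2, 0.1 mM EGTA, BSA), following 1 hr compound preincubation; 1 uM isotope-labelled product standard.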
# [5] = molecular target: Protein phosphatase 1D (Homo sapiens) (UniProt O15297); test: Rhodamine-PBP qHTS Assay for Modulators of WT P53-Induced Phosphatase 1 (WIP1) (AID 1347425)
# Summary of the method: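 Steps: enzyme with Rh-PBP sensor and compounds, room-temperature incubation of 1 hr, baseline read, addition of VEPPL-pS-QETFS (10 uM final), kinetic fluorescence reads at 525/598 nm. Activity equals final minus baseline signal.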
# [6] = molecular target: Single-stranded DNA cytosine deaminase (Homo sapiens) (UniProt Q9GZX7); test: Validation qHTS assay for inhibitors of Activation Induced Cytidine Deaminase (AID): AID signal (AID 1347429); further: potency means the concentration at half of the fitted maximal effect
# Single-stranded DNA cytosine deaminase (Homo sapiens), sequence (Q9GZX7 whole entry, looked up): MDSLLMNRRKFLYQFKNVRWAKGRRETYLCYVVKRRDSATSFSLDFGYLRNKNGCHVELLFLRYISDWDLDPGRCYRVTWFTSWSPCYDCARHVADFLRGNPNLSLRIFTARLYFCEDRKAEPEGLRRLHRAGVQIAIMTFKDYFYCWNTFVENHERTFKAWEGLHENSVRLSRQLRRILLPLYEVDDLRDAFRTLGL
# Summary of the method: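 Compounds (up to 114 uM final) are tested against AID plus UDG using DJC20/DJC23 FRET substrate. Reactions incubate 4 hr at room temperature, receive NaOH for 30 min, and are read at Ex 540/Em 590 nm.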
# [7] = Primary qHTS for inhibitors of La Crosse Virus (LACV) - induced cell death in SH-SY5Y cells (AID 1508616);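 further: top concentration of the series differs between compounds; higher means more rescue of cells from virus-induced death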
# Summary of the method: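 Screening measures cell viability in LACV-infected SH-SY5Y cultures. Compound was added before virus (0.01 MOI), and ATP was detected by luminescence 6 days later.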
# [8] = molecular target: Calcium and integrin-binding protein 1 (Homo sapiens) (UniProt Q99828); test: Validation qHTS for Identification of Calcium Integrin Binding protein 1 (CIB1) Competitor (AID 1508618)
# Calcium and integrin-binding protein 1 (Homo sapiens), sequence (Q99828 whole entry, looked up): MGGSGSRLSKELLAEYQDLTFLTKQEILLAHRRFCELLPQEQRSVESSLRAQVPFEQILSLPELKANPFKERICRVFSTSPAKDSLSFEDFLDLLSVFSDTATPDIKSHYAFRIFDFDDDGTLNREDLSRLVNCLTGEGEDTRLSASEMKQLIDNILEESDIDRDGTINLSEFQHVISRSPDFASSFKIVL
# Summary of the method: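 In this qHTS validation, the LOPAC set (up to 114 uM) was tested for blocking CIB1 binding to a fluorescein-tagged alphaIIb peptide, with FP detection at 480/540 nm.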
# [9] = molecular target: Calcium and integrin-binding protein 1 (Homo sapiens) (UniProt Q99828); test: Primary qHTS for Identification of Calcium Integrin Binding Protein 1 (CIB1) Competitor (AID 1508620);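 further: GST tagged CIB1 binding a fluorescein labelled alphaIIb integrin peptide tracer; top concentration of the series differs between compounds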
# Summary of the method: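 CIB1-GST (1 uM final) and compound incubated 15 min at room temperature before adding FITC-alphaIIb peptide tracer (100 nM final). Competition for binding read by fluorescence polarization (ex 480, em 540) after another 15 min at room temperature.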
# [10] = Primary qHTS for small molecule stabilizers of the endoplasmic reticulum resident proteome: Secreted ER Calcium Modulated Protein (SERCaMP) assay (AID 1508630)
# Summary of the method: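 The SH-SY5Y reporter protocol was run at 3 concentrations up to 38.3 uM (primary) or 11 concentrations (follow-up): 16 h compound, 100 nM thapsigargin for 4 h, then extracellular luciferase luminescence.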
# [11] = molecular target: Cytochrome P450 2C9 (Homo sapiens) (UniProt P11712); test: Cytochrome P450 family 2 subfamily C member 9 (CYP2C9) small molecule antagonists: luciferase biochemical (cell-free) qHTS assay (AID 1645842; active means well fitted curve in the direction sought with a large enough effect in the repeat runs; an effect the other way counts as inactive or inconclusive; further: series mostly up to about 57 µM; nearly all actives have a fitted effect of over 55% in size)
# Cytochrome P450 2C9 (Homo sapiens), sequence (P11712 whole entry, looked up): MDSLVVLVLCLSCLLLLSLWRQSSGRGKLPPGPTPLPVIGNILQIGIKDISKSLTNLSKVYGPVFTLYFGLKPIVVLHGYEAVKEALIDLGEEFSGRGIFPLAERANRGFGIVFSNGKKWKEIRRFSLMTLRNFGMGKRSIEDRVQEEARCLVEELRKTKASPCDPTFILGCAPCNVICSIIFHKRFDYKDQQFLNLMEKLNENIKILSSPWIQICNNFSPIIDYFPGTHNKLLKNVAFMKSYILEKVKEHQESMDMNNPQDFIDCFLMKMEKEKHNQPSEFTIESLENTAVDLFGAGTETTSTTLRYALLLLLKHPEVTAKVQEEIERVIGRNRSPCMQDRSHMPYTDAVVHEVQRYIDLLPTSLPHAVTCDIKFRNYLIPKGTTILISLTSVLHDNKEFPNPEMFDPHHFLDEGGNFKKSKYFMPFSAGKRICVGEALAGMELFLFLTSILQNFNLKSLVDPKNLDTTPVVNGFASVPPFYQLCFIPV
# Summary of the method: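 P450-Glo CYP2C9 system: proluciferin substrate with enzyme in mix containing 0.4% BSA, 10 min at room temperature, then NADPH regeneration solution added and incubated 1 h at 37C. Detection reagent stopped reaction; luminescence read after 20 min as RLU.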
# [12] = Validation qHTS assay for inhibitors of Activation Induced Cytidine Deaminase (AID): UDG Counterscreen signal (AID 1347427)
# Summary of the method: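 Fluorescence at 560 nm excitation, 665 nm emission reports UDG signal after 250 mM NaOH (2x) addition and 30 min. Enzymes (AID 1 uM, UDG 2 U/mL, at 4/3x) preincubated 10 min with compound, then 4 h with 4x 250 nM DJC20/DJC23 substrate at room temperature.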
# [13] = A High-Content qHTS Against Drug Library for the Identification of Small Molecules that Inhibit DYT1 Early Onset Primary Dystonia-Associated Cell Pathology (AID 1645839; calls by dose curve; further: series mostly up to about 46 µM)
# Summary of the method: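 High-content imaging quantified EGFP-TorsinA mislocalization in HEK293-derived cells inducibly expressing DYT1 mutant torsinA, after 48 h exposure to compound given together with tetracycline induction. Cell count served as a toxicity channel alongside %pathology.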
# [14] = molecular target: Cytochrome P450 2D6 (Homo sapiens) (UniProt P10635); test: Cytochrome P450 family 2 subfamily D member 6 (CYP2D6) small molecule antagonists: luciferase biochemical (cell-free) qHTS assay (AID 1645840; active means well fitted curve in the direction sought with a large enough effect in the repeat runs; an effect the other way counts as inactive or inconclusive; further: nearly all actives have a fitted effect of over 55% in size; further: potency means the concentration at half of the fitted maximal effect)
# Cytochrome P450 2D6 (Homo sapiens), sequence (P10635 whole entry, looked up): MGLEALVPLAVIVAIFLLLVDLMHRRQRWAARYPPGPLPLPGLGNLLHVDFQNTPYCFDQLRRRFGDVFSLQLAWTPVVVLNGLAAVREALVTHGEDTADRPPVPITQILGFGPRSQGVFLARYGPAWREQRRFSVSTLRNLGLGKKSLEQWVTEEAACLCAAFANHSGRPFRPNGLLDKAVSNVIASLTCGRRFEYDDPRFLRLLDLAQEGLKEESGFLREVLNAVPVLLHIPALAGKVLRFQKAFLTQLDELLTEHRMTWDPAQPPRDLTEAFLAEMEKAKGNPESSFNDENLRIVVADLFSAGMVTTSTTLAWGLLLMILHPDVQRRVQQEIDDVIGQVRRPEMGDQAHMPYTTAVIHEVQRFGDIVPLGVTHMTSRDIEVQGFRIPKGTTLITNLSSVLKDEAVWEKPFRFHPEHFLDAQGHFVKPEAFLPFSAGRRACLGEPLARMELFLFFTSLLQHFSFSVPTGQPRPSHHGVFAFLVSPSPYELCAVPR
# Summary of the method: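 P450-Glo CYP2D6 system: proluciferin substrate converted by enzyme to luciferin, read by luminescence proportional to activity. Enzyme-substrate mix with compound 10 min at room temperature, then NADPH regeneration 1 h before detection reagent.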
# [15] = molecular target: Papain (Carica papaya) (UniProt P00784); test: Primary qHTS assay for inhibitors of the protease papain (AID 1645873);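 further: papain turnover of Z-FR-AMC read as the AMC fluorescence gain over 10 min; series mostly up to about 50 µM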
# Papain (Carica papaya), sequence (P00784 whole entry, looked up): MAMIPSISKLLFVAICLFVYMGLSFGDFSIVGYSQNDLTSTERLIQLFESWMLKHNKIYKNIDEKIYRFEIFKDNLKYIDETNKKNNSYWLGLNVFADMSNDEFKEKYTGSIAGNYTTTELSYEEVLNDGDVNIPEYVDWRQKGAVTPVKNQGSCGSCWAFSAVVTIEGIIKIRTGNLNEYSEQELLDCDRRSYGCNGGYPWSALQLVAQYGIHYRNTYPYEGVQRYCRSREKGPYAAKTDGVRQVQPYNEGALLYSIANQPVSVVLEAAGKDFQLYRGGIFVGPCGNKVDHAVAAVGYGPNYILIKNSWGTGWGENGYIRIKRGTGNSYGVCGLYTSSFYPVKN
# [16] = Cell Viability qHTS for small molecule stabilizers of the endoplasmic reticulum resident proteome (AID 1508629); details: cell viability counter-screen, 100 nM thapsigargin for final 4 h;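 further: human SH-SY5Y neuroblastoma cells carrying the GLuc-SERCaMP reporter; compound exposure about 46 h in total before the viability read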
# [17] = molecular target: Cytochrome P450 3A4 (Homo sapiens) (UniProt P08684); test: Cytochrome P450 family 3 subfamily A member 4 (CYP3A4) small molecule antagonists: luciferase qHTS assay (AID 1645841; active means well fitted curve in the direction sought with a large enough effect in the repeat runs; an effect the other way counts as inactive or inconclusive; further: nearly all actives have a fitted effect of over 45% in size)
# Cytochrome P450 3A4 (Homo sapiens), sequence (P08684 whole entry, looked up): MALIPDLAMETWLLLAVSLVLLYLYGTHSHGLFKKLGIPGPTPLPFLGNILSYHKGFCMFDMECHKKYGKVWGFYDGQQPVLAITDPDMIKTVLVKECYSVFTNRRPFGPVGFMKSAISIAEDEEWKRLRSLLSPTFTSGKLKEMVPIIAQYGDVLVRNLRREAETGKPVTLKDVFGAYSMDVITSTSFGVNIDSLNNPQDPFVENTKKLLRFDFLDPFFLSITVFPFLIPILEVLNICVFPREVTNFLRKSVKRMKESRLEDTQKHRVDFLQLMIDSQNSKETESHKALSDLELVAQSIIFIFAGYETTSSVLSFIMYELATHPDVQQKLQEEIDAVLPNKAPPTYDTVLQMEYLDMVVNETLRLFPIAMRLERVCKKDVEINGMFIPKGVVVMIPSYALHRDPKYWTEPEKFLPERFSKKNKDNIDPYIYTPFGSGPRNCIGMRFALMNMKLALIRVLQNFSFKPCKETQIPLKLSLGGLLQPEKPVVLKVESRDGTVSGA
# Summary of the method: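 Luminescent CYP3A4 activity readout: compounds plus enzyme-substrate mix 10 min at room temperature, reaction started with NADPH regenerating system for 1 h, stopped with detection reagent, read after 20 min. Ketoconazole served as control.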
# [18] = qHTS to identify inhibitors of the type 1 interferon - major histocompatibility complex class I in skeletal muscle: primary screen against the NCATS Mechanism Interrogation Plate v5.0 (MIPE) Libary (AID 1347411); further: potency means the concentration at half of the fitted maximal effect; nearly all actives have a fitted effect of over 65% in size
# Summary of the method: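 IFN-beta-driven (4 ng/ml) HLA-B-HiBit expression in CRISPR-tagged C25cl48 myoblasts; compounds 11-pt, 1:3, max 46 uM, 24 hr exposure; lytic NanoLuc complementation luminescence.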
SMILES,Potency [1],Potency [2],outcome [3],Potency [4],outcome [5],Potency [6],Potency [7],outcome [8],Potency [9],Potency [10],Potency [11],outcome [12],Potency [13],Potency [14],Potency [15],max response [16],outcome [17],Potency [18]
CCn1cc(C(=O)O)c(=O)c2cc3c(cc21)OCO3,inactive,inactive,inactive,inactive,inactive,inactive,inactive,inactive,inactive,inactive,inactive,,,,,,,
CN(C)C(=O)Oc1cccc([N+](C)(C)C)c1,inactive,,inactive,inactive,inactive,,inactive,inactive,inactive,inactive,inactive,inactive,inactive,inactive,inactive,,,
CNCCC(Oc1ccccc1OC)c1ccccc1 (centres undefined),inactive,inactive,inactive,inactive,inactive,,inactive,inactive,inactive,,inactive,,,1.74 µM (active),inactive,,,
Cc1nc2sccn2c(=O)c1CCN1CCC(=C(c2ccc(F)cc2)c2ccc(F)cc2)CC1,inactive,,inactive,inactive,inactive,inactive,inactive,,inactive,,,inactive,,3.09 µM (active),inactive,-2.38%,,
NC/C=C/C(=O)O,inactive,,inactive,inactive,inactive,inactive,inactive,inactive,inactive,,inactive,inactive,,,inactive,,,
O=C(O)CCCCCCCC(=O)O,inactive,,inactive,inactive,inactive,,inactive,inactive,inactive,inactive,inactive,inactive,inactive,inactive,inactive,,,
C[C@]12CCC(=O)C=C1CC[C@@H]1[C@@H]2CC[C@@]2(C)[C@H]1CC[C@]2(O)C(=O)CO,inactive,inactive,inactive,inactive,inactive,inactive,inactive,inactive,inactive,,inactive,,,,,,,
CN(C)[C@@H]1C(=O)C(C(N)=O)=C(O)[C@@]2(O)C(=O)C3=C(O)c4c(O)ccc(Cl)c4[C@@H](O)[C@H]3C[C@@H]12,inactive,inactive,inactive,inactive,inactive,inactive,inactive,inactive,inactive,,,,inactive,inactive,,,inactive,
NC(=O)N1c2ccccc2C=Cc2ccccc21,inactive,inactive,inactive,inactive,inactive,,inactive,inactive,inactive,inactive,inactive,,,,inactive,,,
CC(=O)[C@]1(O)Cc2c(O)c3c(c(O)c2[C@@H](O[C@H]2C[C@H](N)[C@H](O)[C@H](C)O2)C1)C(=O)c1ccccc1C3=O,1 µM (active),,inactive,inactive,inactive,2 µM (active),inactive,inactive,,,inactive,,,17.4 µM (active),inactive,,,2.08 µM (active)
